The results in this text go back to PubChem BioAssay (EPA / NIEHS).

Calls of active or inactive are those of the source. Rule for the calls: active = hit-call score of the fitted dose curve at least 0.9, where 1 is the maximum; inactive = score below 0.9.

A short description of the assay: ATG_E_Box_CIS: Attagene CIS-FACTORIAL HepG2 Assay for human Enhancer Box (E-box) (AID 2282936). The note with it: HepG2 E-box cis-reporter transcription, actives raise or lower the signal. As for the experimental part:
ATG_CIS is a cell-based, multiplexed-readout assay that uses HepG2, a human liver cell line, with measurements taken at 24 hours after chemical dosing in a 24-well plate.ATG_E_Box_CIS is one of 52 assay component(s) measured or calculated from the ATG_CIS assay. It is designed to make measurements of mRNA induction, a form of inducible reporter, as detected with fluorescence intensity signals by Reverse transcription polymerase chain reaction (RT-PCR) and Capillary electrophoresis technology.Data from the assay component ATG_E_Box_CIS was analyzed into 1 assay endpoint. This assay endpoint, ATG_E_Box_CIS, was analyzed with bidirectional fitting relative to DMSO as the negative control and baseline of activity. Using a type of inducible reporter, measures of mRNA for gain or loss-of-signal activity can be used to understand the reporter gene at the transcription factor-level as they relate to the gene USF1. Furthermore, this assay endpoint can be referred to as a primary readout, because this assay has produced multiple assay endpoints where this one serves a reporter gene function. To generalize the intended target to other relatable targets, this assay endpoint is annotated to the dna binding intended target family, where the subfamily is basic helix-loop-helix protein.
Human liver HepG2 cells are transiently transfected with multiple reporter transcription units (MRTUs) in 6-well plates using FuGene 6 reagent (Roche; 3 ml FuGene/1 mg DNA). The MRTU constructs are regulated by a cis-regulating element (promoter). […] A major difference between the CIS and TRANS system is that in CIS activities of endogenous TFs are measured, whereas the TRANS assay evaluates changes in activities of exogenous, chimeric NR-Gal4 proteins. […] At the end of 24 hour incubation, total RNA was isolated using TriZol reagent (Invitrogen). The isolated RNA is then reverse-transcribed using oligo(dT) primer and Mo-MLV reverse transcriptase (Invitrogen) with DNAse I (Ambion) treatment for 30 min. The one-tenth of the produced cDNA was amplified by PCR using Taq DNA polymerase (Invitrogen) and two reporter sequence-specific primers. The PCR products were fluorescently labeled by primer extension with 6-arboxyfluorescein (6-FAM) 5'-labeled reporter sequence-specific primer (2 min at 95 C, 20 s at 68 C and 10 min at 72 C) and these products were digested with 5U of HpaI (New England Biolabs) for 2h at 37 C. The fragments were purified using Qiaquick PCR columns (Qiagen), analyzed on an ABI 3130xL genetic analyzer (Applied Biosystems) with peak positions identified by using a set of X-rhodamine (ROX)-labeled MapMarker1000 molecular weight standards (BioVentures). The raw capillary electrophoresis data was processed using Attagraph software (Attagene).
As for `CCOC(=O)CC(CC(=O)OCC)(OC(C)=O)C(=O)OCC`, the outcome was inactive. Same read-out and setting: next, `CC/C(=C\C(=N/O)C(N)=O)C(C)[N+](=O)[O-]` (stereo not given): “inactive”; `Clc1nc(Cl)c(Cl)c(Cl)c1Cl`: “inactive”; `Cc1[nH]cnc1C[C@H]1CCc2c(C)c3ccccc3n2C1=O`: “inactive”. With `Cc1ccc(N)cc1O`, the outcome was inactive.

For the compound `O=c1n(CC2CO2)c(=O)n(CC2CO2)c(=O)n1CC1CO1` (stereo not given), the result was inactive. Still for that read-out and setting: next, `CCOC(=O)c1ccc(C2CCC(NC[C@H](O)COc3ccc(O)c(NS(C)(=O)=O)c3)CC2)cc1` (stereo not given in full): “inactive”; `O=C(O)c1cc(N=Nc2ccc(S(=O)(=O)Nc3ccccn3)cc2)ccc1O`: “inactive”; `CCCCCCCCCCCCCCCO`: “inactive”. On the same count and under the same terms, next, `CC[C@H]1OC(=O)[C@H](C)[C@@H](O[C@H]2C[C@@](C)(OC)[C@@H](O)[C@H](C)O2)[C@H](C)[C@@H](O[C@@H]2O[C@H](C)C[C@H](N(C)C)[C@H]2O)[C@](C)(O)C[C@@H](C)C(=O)[C@H](C)[C@@H](O)[C@]1(C)O`: “inactive”.

Regarding `Nc1cccc(N)c1`, the result was inactive. Regarding `COc1ccc2sc(C(=O)Nc3nnn[nH]3)c(OC(C)C)c2c1`, the result was inactive. Take `O=C1CCC(N2C(=O)c3ccccc3C2=O)C(=O)N1` (stereo not given): the outcome was inactive.

With `Cn1c(=O)c2c(ncn2C)n(C)c1=O`, the result was inactive. Still for that read-out and setting: next, `CCOCCO`: “inactive”; `CC(C)=CCC/C(C)=C/CO`: “inactive”; `O=C(CCCCCCCCc1cccnc1)N1CCC(C=C(c2ccccc2)c2ccccc2)CC1`: “inactive”. Same read-out and setting: next, `CC[C@H]1CC[C@H](NCc2cc3c(cc2OC)[C@H]2C[C@H]2C(=O)N3C)[C@H](c2ccccc2)N1`: “inactive”; `CC(C)CCCCCCOC(=O)c1ccc(C(=O)OCCCCCCC(C)C)c(C(=O)OCCCCCCC(C)C)c1`: “inactive”. In the case of `COc1ccc(/C=C/S(=O)(=O)NC(=O)c2ccc(C)cc2Cl)cc1`, the outcome was inactive. Still for that read-out and setting: next, `CC(C)CC(C)(O)C#CC(C)(O)CC(C)C` (stereo not given): “inactive”. On to `On1ccccc1=S`, for which the AC50 is 8.78 µM (active). Take `CC(C)=CCCC(C)=CC=O`: the result was inactive. Same read-out and setting: the result for `Nc1ccc(Nc2ccccc2)cc1` reads “inactive”.

For `COC(=O)CC(=O)OC`, the outcome was inactive.

Take `CC[C@H](C)C(=O)O[C@H]1C[C@@H](C)C=C2C=C[C@H](C)[C@H](CC[C@@H]3C[C@@H](O)CC(=O)O3)[C@H]21`: the result was inactive. In the case of `CCCCC(CC)COC(=O)c1ccc(C(=O)OCC(CC)CCCC)cc1` (stereo not given), the outcome was inactive. With `O=C(OC[C@H]1O[C@@H](OC(=O)c2cc(O)c(O)c(OC(=O)c3cc(O)c(O)c(O)c3)c2)[C@H](OC(=O)c2cc(O)c(O)c(OC(=O)c3cc(O)c(O)c(O)c3)c2)[C@@H](OC(=O)c2cc(O)c(O)c(OC(=O)c3cc(O)c(O)c(O)c3)c2)[C@@H]1OC(=O)c1cc(O)c(O)c(OC(=O)c2cc(O)c(O)c(O)c2)c1)c1cc(O)c(O)c(OC(=O)c2cc(O)c(O)c(O)c2)c1`, the outcome was inactive. Same read-out and setting: the result for `O=c1[nH]c2ccc(S(=O)CCN3CCC(Cc4ccc(F)cc4)CC3)cc2o1` (stereo not given) reads “inactive”; that for `CC1(C)C(=O)N(Br)C(=O)N1Br`, “inactive”. Take `Cn1cnc([N+](=O)[O-])c1Sc1ncnc2nc[nH]c12`: the outcome was inactive. Still for that read-out and setting: the result for `O=C(O)CCN(C1(C(=O)NO)CCCC1)S(=O)(=O)c1ccc(Oc2ccc(F)cc2)cc1` reads “inactive”; that for `C1N2CN3CN1CN(C2)C3`, “inactive”. For `CC(C)=CCCC(C)CCO` (stereo not given), the result was inactive. As for `O=C1OC(=O)C2C3C=CC(C3)C12` (stereo not given), the result was inactive. As to `COCCOCCOCCOC`, the outcome was inactive. The same measure, in the same setting: the result for `NC(=O)NO` reads “inactive”. With `C1=CCCC=CCCC=CCC1`, the concentration at half-maximal activity (AC50) was 76.6 µM (active). In the case of `CCN(C(=O)c1cc(C)cc(OC[C@H](C)Nc2ccncc2)c1)C(C)C`, the outcome was inactive. As to `COc1ccc(-n2nc(C(F)F)cc2-c2ccc(S(C)=O)cc2)cc1` (stereo not given), the result was inactive.

A word on the AC50: it is the concentration giving half of the maximal activity seen.
